Results on 21 compounds are retold here after PubChem BioAssay (EPA / NIEHS).

Test [1] can be described thus: ATG_CRE_CIS: Attagene CIS-FACTORIAL HepG2 Assay for human cAMP Responsive Element (CRE) binding protein 3 (AID 2282926). As to conditions: HepG2 CRE cis-reporter, Attagene multiplexed mRNA; actives raise or lower the signal. The gist of the method: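 We dosed HepG2 cells bearing multiple cis-promoter reporter units for 24 h and measured reporter mRNA by RT-PCR with capillary electrophoresis detection. Bidirectional concentration-response fitting used DMSO as negative control.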

Test [2] has as its target CCAAT/enhancer-binding protein beta (Homo sapiens) (UniProt P17676). Briefly: ATG_C_EBP_CIS: Attagene CIS-FACTORIAL HepG2 Assay for human CCAAT/Enhancer Binding Protein (C/EBP) beta (AID 2282927). The settings on record: HepG2 Attagene cis-factorial transcription factor reporter; actives raise or lower the signal. A digest of the protocol:
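RT-PCR/capillary electrophoresis fluorescence of reporter mRNA, 24 h post-dose, in HepG2 cells carrying transfected cis-promoter reporter units. Bidirectional curve fitting against DMSO baseline captures gain or loss of signal.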

Test [3] in a line: ATG_CMV_CIS: Attagene CIS-FACTORIAL HepG2 Assay for human CMV (Internal Marker) (AID 2282928).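 Also: endpoint acts as a background internal control marker rather than a target.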 As to conditions: HepG2 CMV promoter reporter, transcription factor profiling; actives raise or lower the signal. The gist of the method:
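Cell system: HepG2, transiently transfected multiple reporter units under cis promoters. Exposure: 24 h. Detection: RT-PCR, FAM labeling, HpaI digestion, capillary electrophoresis. Analysis: bidirectional, DMSO baseline.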

Test [4] in a line: ATG_DR4_LXR_CIS: Attagene CIS-FACTORIAL HepG2 Assay for human Liver X Receptor (LXR), DR4 submotif (AID 2282929). The settings on record: HepG2 Attagene DR4 cis-reporter, mRNA transcription; actives raise or lower the signal. The gist of the method:
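Readout: reporter transcript fluorescence after RT-PCR and capillary electrophoresis, fitted bidirectionally against DMSO controls. Human HepG2 liver cells carried transiently transfected multiplexed reporter constructs; endogenous transcription factor activity measured 24 h post-dosing.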

Test [5] deals with Aryl hydrocarbon receptor (Homo sapiens) (UniProt P35869). Briefly: ATG_Ahr_CIS: Attagene CIS-FACTORIAL HepG2 Assay for human Aryl Hydrocarbon Receptor (Ahr) (AID 2282930). The settings on record: HepG2 AhR cis-factorial reporter transcription; actives raise or lower the signal. The gist of the method:
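HepG2 cells transiently transfected with cis-element-driven multiplexed reporter transcription units; endogenous transcription factor activity measured as reporter mRNA 24 h after dosing. RT-PCR, 6-FAM labelling, HpaI digestion, capillary electrophoresis; bidirectional fitting versus DMSO baseline.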

A short description of test [6]: ATG_AP_1_CIS: Attagene CIS-FACTORIAL HepG2 Assay for human Activator Protein 1 (AP-1) (AID 2282931). The settings on record: HepG2 Attagene cis-factorial AP-1 reporter mRNA; actives raise or lower the signal. A digest of the protocol:
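Reporter transcripts were measured 24 h after dosing by RT-PCR and capillary electrophoresis of fluorescent fragments. Cells: HepG2 carrying transfected cis-regulated reporter constructs reading endogenous factor activity. Gain or loss fitted against DMSO.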

Test [7] can be described thus: ATG_AP_2_CIS: Attagene CIS-FACTORIAL HepG2 Assay for human Activator Protein 2 (AP-2) (AID 2282932). As to conditions: HepG2 AP-2 cis-reporter, Attagene transcription factor profiling; actives raise or lower the signal. The gist of the method:
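Bidirectional curve fitting against DMSO was applied to reporter mRNA signals from HepG2 cells 24 h after dosing. Cis-promoter reporter units, transiently transfected, were read by RT-PCR plus capillary electrophoresis.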

Test [8] is described as follows: ATG_BRE_CIS: Attagene CIS-FACTORIAL HepG2 Assay for human Bone Morphogenetic Protein (BMP) Response Element (BRE) (AID 2282933). The settings on record: HepG2 BMP response element reporter, Attagene transcription factor profiling; actives raise or lower the signal. A digest of the protocol: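 Multiplexed cis-reporter assay, HepG2, 24 h exposure. mRNA from reporter units quantified via RT-PCR/CE; DMSO baseline; bidirectional curve fit.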

Test [9] concerns the target Retinoic acid receptor alpha (Homo sapiens) (UniProt P10276). Briefly: ATG_DR5_RAR_CIS: Attagene CIS-FACTORIAL HepG2 Assay for human Retinoic Acid Receptor Alpha (RARE), DR5 submotif (AID 2282934). The settings on record: HepG2 Attagene cis-factorial RARE DR5 reporter, mRNA; actives raise or lower the signal. The gist of the method:
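HepG2 cells transiently transfected with multiplexed reporter units under cis (DR5 RARE) promoters, so endogenous transcription factor activity is measured. After 24 h compound exposure, reporter mRNA is quantified by RT-PCR with fluorescent labelling and capillary electrophoresis; bidirectional fitting versus DMSO.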

Test [10] concerns the target Transcription factor E2F1 (Homo sapiens) (UniProt Q01094). In words: ATG_E2F_CIS: Attagene CIS-FACTORIAL HepG2 Assay for human E2F Transcription Factor 1 (AID 2282935). As to conditions: HepG2 Attagene cis-reporter, E2F reporter RNA transcripts; actives raise or lower the signal. A digest of the protocol:
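Multiplexed cis-reporter assay: HepG2, transient transfection, 24 h dosing, mRNA quantitation by labeled RT-PCR and CE.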

Calls of active or inactive are those of the source. The calls were made as follows: active = hit-call score of the fitted dose curve at least 0.9, where 1 is the maximum; inactive = score below 0.9.

Transcription factor E2F1 (Homo sapiens), sequence (Q01094 whole entry, looked up): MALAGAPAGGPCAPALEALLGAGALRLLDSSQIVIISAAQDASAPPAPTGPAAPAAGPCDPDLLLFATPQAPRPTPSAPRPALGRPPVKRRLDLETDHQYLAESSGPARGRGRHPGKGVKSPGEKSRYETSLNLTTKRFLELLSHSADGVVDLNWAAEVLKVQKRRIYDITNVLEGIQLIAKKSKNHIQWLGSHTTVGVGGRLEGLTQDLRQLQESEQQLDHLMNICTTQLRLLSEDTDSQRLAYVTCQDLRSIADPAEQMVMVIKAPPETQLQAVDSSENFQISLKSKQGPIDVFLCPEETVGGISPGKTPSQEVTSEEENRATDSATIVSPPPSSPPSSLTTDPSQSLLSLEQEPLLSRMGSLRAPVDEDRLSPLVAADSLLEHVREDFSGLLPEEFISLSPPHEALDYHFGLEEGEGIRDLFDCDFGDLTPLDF
Retinoic acid receptor alpha (Homo sapiens), sequence (P10276 whole entry, looked up): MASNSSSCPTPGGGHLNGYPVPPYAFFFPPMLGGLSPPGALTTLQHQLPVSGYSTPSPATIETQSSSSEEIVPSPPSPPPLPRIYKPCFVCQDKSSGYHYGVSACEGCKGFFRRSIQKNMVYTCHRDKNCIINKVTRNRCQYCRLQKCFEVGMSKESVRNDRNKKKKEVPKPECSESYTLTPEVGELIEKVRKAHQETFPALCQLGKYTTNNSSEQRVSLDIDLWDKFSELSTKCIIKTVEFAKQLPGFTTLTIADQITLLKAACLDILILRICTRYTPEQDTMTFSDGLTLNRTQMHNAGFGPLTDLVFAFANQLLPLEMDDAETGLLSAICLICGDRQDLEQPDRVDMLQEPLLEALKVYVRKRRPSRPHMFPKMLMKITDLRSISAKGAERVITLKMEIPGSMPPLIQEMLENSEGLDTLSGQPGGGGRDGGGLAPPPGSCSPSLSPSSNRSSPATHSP
CCAAT/enhancer-binding protein beta (Homo sapiens), sequence (P17676 whole entry, looked up): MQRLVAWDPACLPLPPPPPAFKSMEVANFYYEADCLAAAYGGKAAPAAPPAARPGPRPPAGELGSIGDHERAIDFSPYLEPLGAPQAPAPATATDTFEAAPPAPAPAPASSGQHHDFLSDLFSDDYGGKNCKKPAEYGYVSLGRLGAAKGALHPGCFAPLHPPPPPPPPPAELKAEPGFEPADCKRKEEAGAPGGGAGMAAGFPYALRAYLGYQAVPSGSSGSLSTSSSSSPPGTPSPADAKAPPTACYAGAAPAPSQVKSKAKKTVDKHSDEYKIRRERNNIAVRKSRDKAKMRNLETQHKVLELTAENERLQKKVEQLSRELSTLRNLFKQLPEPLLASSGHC
Aryl hydrocarbon receptor (Homo sapiens), sequence (P35869 whole entry, looked up): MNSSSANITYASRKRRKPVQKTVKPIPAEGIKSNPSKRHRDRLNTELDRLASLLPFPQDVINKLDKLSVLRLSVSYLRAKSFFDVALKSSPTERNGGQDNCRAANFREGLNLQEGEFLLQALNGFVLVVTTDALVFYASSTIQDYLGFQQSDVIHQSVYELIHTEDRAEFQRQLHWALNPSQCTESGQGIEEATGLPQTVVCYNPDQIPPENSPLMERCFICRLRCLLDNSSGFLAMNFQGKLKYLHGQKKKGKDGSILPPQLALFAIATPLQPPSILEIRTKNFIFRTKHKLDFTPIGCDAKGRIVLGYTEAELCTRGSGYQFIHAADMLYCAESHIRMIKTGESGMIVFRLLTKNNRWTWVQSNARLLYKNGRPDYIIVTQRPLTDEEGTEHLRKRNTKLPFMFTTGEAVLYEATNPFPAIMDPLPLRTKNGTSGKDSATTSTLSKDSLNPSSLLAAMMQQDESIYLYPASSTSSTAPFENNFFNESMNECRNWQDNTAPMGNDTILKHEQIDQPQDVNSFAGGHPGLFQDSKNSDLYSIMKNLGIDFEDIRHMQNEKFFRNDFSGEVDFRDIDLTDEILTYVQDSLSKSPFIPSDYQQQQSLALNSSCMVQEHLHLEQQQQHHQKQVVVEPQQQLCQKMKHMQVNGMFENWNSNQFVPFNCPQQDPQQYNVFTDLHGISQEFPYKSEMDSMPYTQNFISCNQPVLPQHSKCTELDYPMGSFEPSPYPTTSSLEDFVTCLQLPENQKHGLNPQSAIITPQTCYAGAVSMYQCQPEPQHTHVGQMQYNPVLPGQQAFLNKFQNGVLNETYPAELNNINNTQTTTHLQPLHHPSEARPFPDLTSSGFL

Regarding `COC(=O)c1ccccc1O`, the outcome in test [1], in test [2], in test [3], in test [5], in test [6] and in [7] was inactive. For the same compound, the call in test [8], in [9] and in [10] was inactive. Besides, the half-maximal activity concentration (AC50) in test [4] is 26.1 µM (active).
For `Nc1cccc(N)c1`, the call in [1], in test [2], in test [3], in test [4], in test [5] and in test [6] was inactive. Besides, the outcome in test [7], in test [8], in [9] and in test [10] was inactive.
As to `C[C@](N)(Cc1ccc(O)c(O)c1)C(=O)O`, the call in test [1], in test [2], in test [3], in test [4], in [5] and in [6] was inactive. Besides, the call in test [7], in [8], in test [9] and in test [10] was inactive.
Regarding `Cc1ccc(O)cc1`, the compound was classed as inactive in [1], in [2], in [3], in [4], in [5] and in test [6]. Moreover, the outcome in test [7], in test [8], in test [9] and in [10] was inactive.
Turning to `CCCCCCCCCCCCCCCO`, the call in test [1], in test [2], in [5], in test [6], in [7] and in test [8] was inactive. In addition, the outcome in test [9] and in test [10] was inactive. Also, the concentration at half-maximal activity (AC50) is 56.6 µM (active) in test [3] and 57.7 µM (active) in test [4].
On to `O=C1OC(=O)C2C3C=CC(C3)C12` (stereo not given), for which the result in test [1], in test [2], in test [3], in test [4], in test [5] and in test [6] was inactive. The compound was called inactive in test [7], in [8], in test [9] and in test [10].
With `COC(=O)CC(=O)OC`, the call in [1], in test [2], in test [3], in test [4], in [5] and in test [6] was inactive. Moreover, the outcome in test [7], in test [8], in [9] and in test [10] was inactive.
Turning to `On1ccccc1=S`, the compound was classed as inactive in [1], in test [2], in test [3], in test [4], in [5] and in [6]. Also, the call in [7], in test [8], in test [9] and in test [10] was inactive.
In the case of `O=C(NS(=O)(=O)/C=C/c1ccccc1)c1ccc(F)cc1Cl`, the compound was called inactive in test [1], in test [2], in test [3], in test [4], in [5] and in test [6]. The compound was called inactive in [7], in [8], in test [9] and in test [10].
For the compound `O=C(O)c1cccc(N(Cc2cccnc2)c2ccc(OC(F)F)c(OC(F)F)c2)c1`, the compound was classed as inactive in [1], in test [2], in [3], in test [4], in [5] and in test [6]. The outcome in [7], in test [8], in [9] and in [10] was inactive.
For `CC[C@H]1CC[C@H](NCc2cc3c(cc2OC)[C@H]2C[C@H]2C(=O)N3C)[C@H](c2ccccc2)N1`, the AC50 was 58.6 µM (active) in test [1], 15.9 µM (active) in test [2] and 55.4 µM (active) in [7]. For the same compound, the compound was called inactive in [3], in [4], in [5], in [6], in test [8] and in test [9]. Besides, the call in test [10] was inactive.
Turning to `O=C1CCCCCN1`, the call in test [1], in test [2], in [3], in test [4], in test [5] and in [6] was inactive. For the same compound, the call in [7], in test [8], in test [9] and in test [10] was inactive.
As to `C=CC(=C)CCC=C(C)C`, the call in [1], in test [2], in test [3], in test [4], in [6] and in [7] was inactive. For the same compound, the outcome in [8], in [9] and in test [10] was inactive. Further, the concentration at half-maximal activity (AC50) in test [5] was 67.1 µM (active).
Turning to `CC1=CC(=O)CC(C)(C)C1`, the compound was classed as inactive in [1], in test [2], in [3], in test [4], in test [5] and in [6]. Besides, the outcome in [7], in [8], in test [9] and in [10] was inactive.
Take `Cc1ccc(C)c(O)c1`: the result in test [1], in test [2], in test [3], in [4], in [5] and in test [6] was inactive. Moreover, the outcome in test [7], in [8], in [9] and in test [10] was inactive.
Regarding `CCCN(C1CCN(C(=O)C2CCNCC2)CC1)[C@@H]1CCc2ccc(OC)cc2C1`, the outcome in test [1], in test [2], in [3], in [6], in test [9] and in test [10] was inactive. Besides, the AC50 was 68.6 µM (active) in test [4], 32.9 µM (active) in test [5], 82.6 µM (active) in test [7] and 53.3 µM (active) in test [8].
On to `CC(=O)c1ccc2c(c1)[C@H](NC(=O)c1ccc(F)cc1)[C@@H](O)C(C)(C)O2`, for which the result in test [1], in test [2], in [3], in test [4], in test [5] and in test [6] was inactive. The compound was classed as inactive in test [7], in test [8], in [9] and in test [10].
For `CC/C(=C\C(=N/O)C(N)=O)C(C)[N+](=O)[O-]` (stereo not given), the call in test [1], in test [2], in test [3], in test [4], in test [5] and in test [6] was inactive. In addition, the outcome in test [7], in test [8], in test [9] and in test [10] was inactive.
In the case of `Cc1ccc(S(=O)(=O)O)cc1C`, the result in [1], in [2], in test [3], in test [4], in test [5] and in test [6] was inactive. Also, the result in test [7], in test [8], in test [9] and in [10] was inactive.
Consider `CCC(C)(C)C(=O)O[C@H]1C[C@@H](C)C=C2C=C[C@H](C)[C@H](CC[C@@H]3C[C@@H](O)CC(=O)O3)[C@H]21`, for which the call in test [1], in test [2], in test [3], in test [4], in test [5] and in [6] was inactive. The outcome in test [7], in [8], in test [9] and in test [10] was inactive.
Regarding `CC(C)CC(C)(O)C#CC(C)(O)CC(C)C` (stereo not given), the call in test [1], in test [2], in test [3], in test [4], in test [5] and in [6] was inactive. The compound was called inactive in test [7], in test [8], in test [9] and in test [10].
